Reference: PubChem BioAssay (NCI)
Values joined by “and” are separate entries in the source; they are usually repeats but may differ in a detail not shown here. Identical values can stand only once. This is part of a sample that, as a whole, favours compounds with a hit. Of some 79,000 tested, about 15% had one in any assay. Some compounds were tested as several samples or in several runs, with calls that do not always agree. Active and inactive are the calls of the source. Rule as the data show it: active = growth inhibition above about 70%; inactive = the rest.

Legend:
[1] = NCI Yeast Anticancer Drug Screen. Data for the rad52 strain (AID 147);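 also: 0% = growth of vehicle-treated control cultures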; details: S. cerevisiae rad52 mutant growth inhibition, stronger effect = higher value
Procedure, shortened: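 Vehicle-treated cultures served as the reference for growth inhibition of compound-exposed yeast bearing a DNA repair mutation.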

[2] = NCI Yeast Anticancer Drug Screen. Data for the wt1 strain (AID 149);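 also: 0% = growth of vehicle-treated wt1 cultures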; details: S. cerevisiae wt1 strain (SPY 50644) growth inhibition, stronger effect = higher value
Procedure, shortened: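 Yeast wt1 strain exposed to compounds; growth inhibition measured relative to vehicle-treated controls.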

[3] = NCI Yeast Anticancer Drug Screen. Data for the rad50EPP+ strain (AID 151);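 also: 0% = growth of vehicle-treated control cultures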; details: S. cerevisiae rad50 mutant strain, stronger effect = higher value
Procedure, shortened: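 In this screen, rad50EPP+ yeast were exposed to compounds. Growth inhibition was scored against vehicle-treated controls.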

[4] = NCI Yeast Anticancer Drug Screen. Data for the mgt1 strain (AID 153); details: S. cerevisiae mgt1 mutant growth inhibition, stronger effect = higher value
Procedure, shortened: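 mgt1 strain exposed; growth vs vehicle control recorded as inhibition.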

[5] = NCI Yeast Anticancer Drug Screen. Data for the rad50 strain (AID 155);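 also: 0% = growth of vehicle-only cultures of the same strain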; details: S. cerevisiae rad50 strain growth inhibition, stronger effect = higher value
Procedure, shortened: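 Yeast carrying a defined DNA repair defect were exposed to test compounds, and growth was compared with vehicle-treated controls to give percent inhibition.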

[6] = NCI Yeast Anticancer Drug Screen. Data for the mec2-1 strain (AID 157); details: S. cerevisiae mec2-1 strain, stronger effect = higher value
Procedure, shortened: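 Vehicle-treated cultures served as reference for growth inhibition of compound-exposed mec2-1 yeast.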

[7] = NCI Yeast Anticancer Drug Screen. Data for the rad14 strain (AID 159);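 also: 0% = growth of vehicle-treated control cultures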; details: S. cerevisiae rad14 strain growth inhibition, stronger effect = higher value
Procedure, shortened: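 Yeast cells carrying a defined DNA-repair defect were exposed to compounds, and growth inhibition was calculated relative to vehicle-treated control cultures.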

[8] = NCI Yeast Anticancer Drug Screen. Data for the sgs1 mgt1 strain (AID 161);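 also: 0% = growth of cultures given vehicle only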; details: S. cerevisiae sgs1 mgt1 strain, stronger effect = higher value
Procedure, shortened: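 Inhibition of yeast growth, normalised to vehicle-treated controls, is reported for a strain bearing genetic alterations in DNA damage repair.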

[9] = NCI Yeast Anticancer Drug Screen. Data for the CLN2oe strain (AID 163);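 also: 0% = growth of vehicle-only control cultures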; details: S. cerevisiae CLN2oe strain, stronger effect = higher value
Procedure, shortened: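 Inhibition relative to vehicle-treated yeast is reported. Cells: strain with genetic alteration in cell-cycle control, grown with compound.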

[10] = NCI Yeast Anticancer Drug Screen. Data for the cln2 rad14 strain (AID 165);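 also: 0% = growth equal to vehicle treated cultures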; details: S. cerevisiae cln2 rad14 strain, stronger effect = higher value
Procedure, shortened: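 Each compound was tested on cln2 rad14 yeast. Inhibition of growth was calculated against vehicle-exposed controls.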

[11] = NCI Yeast Anticancer Drug Screen. Data for the bub3 strain (AID 167); details: S. cerevisiae bub3 mutant strain, stronger effect = higher value
Procedure, shortened: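 Compounds were applied to a genetically altered yeast strain carrying a cell-cycle control defect. Growth inhibition was scored against vehicle-treated controls.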

[12] = NCI Yeast Anticancer Drug Screen. Data for the wt2 strain (AID 169);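 also: 0% = growth of vehicle-treated yeast cultures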; details: S. cerevisiae wt2 strain growth inhibition, stronger effect = higher value
Procedure, shortened: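 Inhibition of yeast growth was determined after compound treatment, normalised to controls receiving only vehicle.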

[13] = NCI Yeast Anticancer Drug Screen. Data for the mlh1 strain (AID 171);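 also: 0% = growth of vehicle-treated control cultures of the same strain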; details: S. cerevisiae mlh1 strain growth inhibition, stronger effect = higher value
Procedure, shortened: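 Vehicle-normalised growth inhibition of a repair- or checkpoint-altered yeast strain following compound treatment.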

[14] = NCI Yeast Anticancer Drug Screen. Data for the sgs1 strain (AID 173);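 also: 0% = growth of vehicle-only control cultures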; details: S. cerevisiae sgs1 mutant, stronger effect = higher value
Procedure, shortened: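 Screen format: yeast with repair or checkpoint alterations, compound exposure, growth read relative to vehicle.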

[15] = NCI Yeast Anticancer Drug Screen. Data for the mlh1 rad18 strain (AID 175); details: S. cerevisiae mlh1 rad18 strain growth inhibition, stronger effect = higher value
Procedure, shortened: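 Vehicle-treated cultures served as the reference for growth inhibition in a yeast strain carrying DNA damage repair alterations exposed to each compound.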

[16] = NCI Yeast Anticancer Drug Screen. Data for the rad18 strain (AID 177); details: S. cerevisiae rad18 mutant growth inhibition, stronger effect = higher value
Procedure, shortened: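 Test articles were incubated with altered yeast defective in DNA damage repair. Results are given as inhibition of growth versus vehicle.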

[17] = at 5.0 µM (retest, dose inferred, filed as 0.5)
[18] = at 50.0 µM (retest, dose inferred, filed as 5.0)

Measured: growth inhibition

Cc1nc2c(Br)cc(Br)cc2c(=O)n1-c1ccccc1NC1OCC(O)C(O)C1O (stereo not drawn)
70.8% (active) and 22.4% (inactive): [6]; at 50.0 µM
active: [1]; at 100.0 µM 97% | [2]; at 100.0 µM 93% | [4]; at 100.0 µM 97% | [5]; at 50.0 µM 94.5% and 89.8% | [5]; at 100.0 µM 96% | [6]; at 100.0 µM 96% | [7]; at 100.0 µM 94% | [9]; at 33.0 µM 72% | [9]; at 100.0 µM 97% | [10]; [18] 95% and 85% | [11]; at 50.0 µM 97.2% and 78.4% | [11]; at 100.0 µM 96% | [12]; at 100.0 µM 96% | [13]; at 100.0 µM 92% | [14]; at 100.0 µM 88% | [15]; [18] 93% and 74% | [15]; at 50.0 µM 95.2% and 82.2% | [16]; at 100.0 µM 97%
88.5% (active) and 61.5% (inactive): [8]; at 50.0 µM
92% (active) and 51% (inactive): [11]; [18]
91.5% (active) and 60.1% (inactive): [10]; at 50.0 µM
75% (active) and 23% (inactive): [6]; [18]
74% (active) and 68% (inactive): [5]; [18]
inactive: [1]; at 1.2 µM 1% | [1]; at 3.7 µM 4% | [1]; at 11.0 µM 25% | [1]; at 33.0 µM 44% | [2]; at 1.2 µM -50% | [2]; at 3.7 µM 3% | [2]; at 11.0 µM 9% | [2]; at 33.0 µM 28% | [3]; at 1.2 µM 37% | [3]; at 3.7 µM 36% | [3]; at 11.0 µM 17% | [3]; at 33.0 µM 20% | [3]; at 100.0 µM 8% | [4]; at 1.2 µM 25% | [4]; at 3.7 µM 21% | [4]; at 11.0 µM 20% | [4]; at 33.0 µM 39% | [5]; at 1.2 µM 0% | [5]; at 3.7 µM 6% | [5]; [17] 10% and 17% | [5]; at 11.0 µM 18% | [5]; at 33.0 µM 63% | [6]; at 1.2 µM 7% | [6]; at 3.7 µM 9% | [6]; [17] 10% and 22% | [6]; at 11.0 µM 14% | [6]; at 33.0 µM 38% | [7]; at 1.2 µM 2% | [7]; at 3.7 µM 4% | [7]; at 11.0 µM 16% | [7]; at 33.0 µM 39% | [8]; [17] 12% and 11% | [8]; [18] 13% and 24% | [9]; at 1.2 µM 40% | [9]; at 3.7 µM 35% | [9]; at 11.0 µM 44% | [10]; [17] 40% and -2% | [11]; at 1.2 µM 11% | [11]; at 3.7 µM 5% | [11]; [17] 20% and 14% | [11]; at 11.0 µM 8% | [11]; at 33.0 µM 47% | [12]; at 1.2 µM 2% | [12]; at 3.7 µM 4% | [12]; at 11.0 µM 10% | [12]; at 33.0 µM 43% | [13]; at 1.2 µM 0% | [13]; at 3.7 µM 4% | [13]; at 11.0 µM 12% | [13]; at 33.0 µM 36% | [14]; at 1.2 µM 2% | [14]; at 3.7 µM 5% | [14]; at 11.0 µM 13% | [14]; at 33.0 µM 41% | [15]; [17] -23% and 18% | [16]; at 1.2 µM 42% | [16]; at 3.7 µM 41% | [16]; at 11.0 µM 41% | [16]; at 33.0 µM 62%
